Experimental data published in PubChem BioAssay AID2057 (The Scripps Research Institute Molecular Screening Center, 2009).
Screen size: about 320,000 compounds; about 2,100 (0.66%) were called active. Shown is part of a subset that was picked to be rich in actives. Unmarked numbers belong to inactive results.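 The calls were made as follows: active = inhibition above the mean inhibition of all tested compounds plus 3 SD, set per campaign (cut at about 40% in these data); inactive = the rest.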

target: Induced myeloid leukemia cell differentiation protein Mcl-1 (Homo sapiens) (UniProt Q07820); experiment: MCL1-BIM peptide interaction disruptors – biochemical, fluorescence polarization, primary screen (AID 2057); conditions: GST-MCL1 / FITC-Bim-BH3 fluorescence polarization; at 10.9 µM; active compounds read high;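 also: 0% = DMSO wells and 100% = unlabeled Bim-BH3 peptide control; higher means more loss of mP so more displacement of Bim peptide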
Sequence (Q07820 whole entry, looked up): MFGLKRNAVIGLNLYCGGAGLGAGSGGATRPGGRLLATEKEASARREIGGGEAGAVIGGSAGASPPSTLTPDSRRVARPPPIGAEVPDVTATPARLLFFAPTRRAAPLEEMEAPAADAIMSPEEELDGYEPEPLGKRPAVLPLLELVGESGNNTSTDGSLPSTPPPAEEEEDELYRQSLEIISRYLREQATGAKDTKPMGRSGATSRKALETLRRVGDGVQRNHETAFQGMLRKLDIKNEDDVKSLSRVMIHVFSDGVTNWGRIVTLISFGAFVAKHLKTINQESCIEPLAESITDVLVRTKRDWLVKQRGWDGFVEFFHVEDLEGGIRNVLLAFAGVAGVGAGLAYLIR

Compound	inhibition
Cc1cc(C)c2c(-n3cccc3)c(C(=O)NNS(=O)(=O)c3ccc(F)cc3)sc2n1	13.1%
O=C(CCc1c[nH]c2ccccc12)NCCOc1ccccc1	0.99%
CC(C)c1ccc2oc(=O)cc(CN3CCN(Cc4ccccc4)CC3)c2c1	-0.09%
COc1ccc(CCn2c(=N)c(C(=O)NCC3CCCO3)cc3c(=O)n4cccc(C)c4nc32)cc1OC (stereo not given)	2%
COc1ccc(NC(=O)c2cc(-c3ccc(C)o3)nc3ccccc23)cc1	22.5%
O=C(NNS(=O)(=O)c1ccccc1)c1cnn(-c2ccc(Cl)cc2)c1C(F)(F)F	6.42%
O=C(O)c1cc(Cl)c(Cl)cc1C(=O)Nc1cccc2ncccc12	-1.24%
CC(=O)c1ccc(-c2ccc(Cn3c(C)nc4cc(N)c(C)nc43)cc2)cc1	8.3%
COc1ccc(S(=O)(=O)N2CCCCC2)cc1NC(=O)c1cc([N+](=O)[O-])ccc1N1CCOCC1	3.68%
COc1cccc(C2Nc3cccc4cccc(c34)N2)c1	22.2%
Cc1c(C)c2ccc(OCC(=O)N3CCC(C(=O)O)CC3)c(C)c2oc1=O	-1.79%
CSCCC(NC(=O)c1ccc(Cl)cc1Cl)C(=O)NNC(=O)c1csc(N2CCOCC2)n1 (stereo not given)	12.3%
CNC(=O)c1cccc2nc3ccccc3nc12	2.56%
CCOC(=O)c1ccc[n+](CC(=O)Nc2ccccc2OC(F)F)c1	-5.72%
COc1ccc(Nc2cc(Cl)ccc2C(=O)O)cn1	62.7% (active)
Cc1ccc(OS(=O)(=O)c2ccc(-c3csc(C)n3)s2)c(C)c1	2.53%
CC(=O)N(CC(O)CO)c1c(I)c(C(=O)NCC(O)CO)c(I)c(C(=O)NCC(O)CO)c1I (stereo not given)	-0.91%
Cc1nn(C(=O)c2ccoc2C)c(N)c1-c1ccccc1	193% (active)
CN(c1ccc(OCC(=O)O)cc1)S(=O)(=O)c1ccc2ccccc2c1	15.4%
O=C(NCCSCc1ccccc1)c1ccc(Cl)c(S(=O)(=O)N2CCOCC2)c1	1.14%
Cc1ccc(OCC(=O)c2cc(C)n(Cc3ccco3)c2C)c([N+](=O)[O-])n1	-1.45%
O=C(COC(=O)c1ccccc1C(=O)N1CCN(c2ccccc2)CC1)NCc1ccccc1	51.8% (active)
O=[N+]([O-])c1cc([N+](=O)[O-])c(Oc2cc(F)cc(F)c2F)cc1NN1CCCCC1	-1.7%

Compound	inhibition
Cc1cc(C)nc(-n2ncc3c2CC(c2ccc(C(C)C)cc2)CC3=O)n1 (stereo not given)	2.19%
C=CCN1C=C2C(=O)C(C)(OC(=O)CCc3ccccc3)C(=O)C=C2C=C1c1ccc(C#N)cc1 (stereo not given)	23.9%
C=CCOc1cccc(C2C(C(=O)c3ccc(C)o3)=C(O)C(=O)N2c2nnc(C)s2)c1 (stereo not given)	81.2% (active)
O=C(CCCn1c(SCC(=O)c2ccccc2)nc2ccccc2c1=O)NCC1CCCO1 (stereo not given)	0.98%
O=C(COC(=O)/C=C/c1ccc(S(=O)(=O)N2CCCCCC2)cc1)NCc1ccccc1Cl	5.88%
CC1CCN(C(=O)c2ccc(S(=O)(=O)Cc3cc(F)ccc3F)c([N+](=O)[O-])c2)CC1	6.72%
O=C1c2ccccc2-c2ncnc3c(N4CCOCC4)cc(N4CCOCC4)c1c23	48.8% (active)
Nc1ccc(C(=O)OCC(=O)NC2CCCc3ccccc32)cc1[N+](=O)[O-] (stereo not given)	-14.1%
O=C(CCCn1c(SCC(=O)c2ccc(F)cc2)nc2ccccc2c1=O)NCc1ccco1	2.72%
O=C(NCc1cccnc1)C12CC3CC(CC(C3)C1)C2	3.8%
Nc1nc(NCC(=O)O)nc(N2CCCCCC2)c1[N+](=O)[O-]	1.22%
CN(C)N=Nc1ccc2nc[nH]c2c1	2.69%
Cc1c(Nc2cc(N3CCCC(C)C3)c3nonc3c2[N+](=O)[O-])c(=O)n(-c2ccccc2)n1C (stereo not given)	-0.42%
O=C(Nc1ccc(C(=O)O)c(O)c1)c1ccccc1	-1.25%
C1=C(N2CCOCC2)/C(=C/c2nc3ccccc3[nH]2)CC1	105% (active)
COc1ccc(C2C=C(c3ccc(Br)cc3)Nc3nc(NS(C)(=O)=O)nn32)cc1 (stereo not given)	175% (active)
COc1ncnc2c1N=C1CC(C)(C)CC(N)=C1S2	191% (active)
CCOC(=O)C(Cc1ccccc1)NC(=O)CCC(=O)c1ccc(OC)cc1 (stereo not given)	4.46%
CCCC[C@@H]1CN=C(N)N1CCc1cc(C(F)(F)F)cc(C(F)(F)F)c1	10.6%
COc1ccc2nc(N3CCCC(O)C3)c(C#N)cc2c1 (stereo not given)	26.1%
COCCN(CCOC)c1nc(N)c2c(N)nc3c(c2c1C#N)CC(=O)N3Cc1ccc(Cl)cc1	56.7% (active)
CN(CC(=O)NC1CCN(Cc2ccccc2)CC1)S(=O)(=O)c1ccc(Cl)s1	3.17%
